Growth inhibition data for nine compounds are collected here from PubChem BioAssay (NCI).

Assay [1] in a line: NCI Yeast Anticancer Drug Screen. Data for the rad50 strain (AID 155).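 Also: 0% = growth of vehicle-only cultures of the same strain.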 The note with it: S. cerevisiae rad50 strain growth inhibition, active compounds read high. Summed up: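 Yeast carrying a defined DNA repair defect were exposed to test compounds, and growth was compared with vehicle-treated controls to give percent inhibition.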
The nature of assay [2]: NCI Yeast Anticancer Drug Screen. Data for the mec2-1 strain (AID 157). The note with it: S. cerevisiae mec2-1 strain, active compounds read high. In a few lines: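 Yeast mec2-1 mutant treated with compound. Readout: growth inhibition vs vehicle controls.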
Assay [3] in a line: NCI Yeast Anticancer Drug Screen. Data for the sgs1 mgt1 strain (AID 161).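 Also: 0% = growth of cultures given vehicle only.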 The note with it: S. cerevisiae sgs1 mgt1 strain, active compounds read high. Summed up: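 Test agents were incubated with a DNA-repair-mutant yeast strain. Growth was then read and compared against vehicle-treated controls.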
Assay [4] can be described thus: NCI Yeast Anticancer Drug Screen. Data for the cln2 rad14 strain (AID 165).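 Also: 0% = growth equal to vehicle treated cultures.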 The note with it: S. cerevisiae cln2 rad14 strain, active compounds read high. In a few lines: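 cln2 rad14 yeast strain; compound exposure; growth inhibition read vs vehicle controls.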
Assay [5] in a line: NCI Yeast Anticancer Drug Screen. Data for the bub3 strain (AID 167). The note with it: S. cerevisiae bub3 mutant strain, active compounds read high. Summed up: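 Compounds were applied to a genetically altered yeast strain carrying a cell-cycle control defect. Growth inhibition was scored against vehicle-treated controls.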
Assay [6] in a line: NCI Yeast Anticancer Drug Screen. Data for the mlh1 rad18 strain (AID 175). The note with it: S. cerevisiae mlh1 rad18 strain growth inhibition, active compounds read high. In a few lines: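 Yeast w/ defined DNA-repair lesions; compound exposure; growth vs vehicle controls → % inhibition.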
Setting [7] is: at 5.0 µM (retest, dose inferred, filed as 0.5).
The mark [8] stands for this setting: at 50.0 µM (retest, dose inferred, filed as 5.0).

About 79,000 compounds went through this panel and 15% of them were active in at least one assay; those are over-represented in the sample as a whole. Unmarked numbers belong to inactive results. Active and inactive are the calls of the source. Rule as the data show it: active = growth inhibition above about 70%; inactive = the rest.

Take `CCCCN(CCCC)CC(O)c1cc(-c2ccc(Cl)cc2)nc2c(Cl)cccc12` (configuration not stated): the growth inhibition in assay [1] (setting [7]) is 1%; in assay [1] (setting [8]), 6%; in assay [1] (at 50.0 µM) it was 99% (active); in assay [2] (setting [7]), -2%; in assay [2] (setting [8]), 1%; in assay [2] (at 50.0 µM) it was 99.5% (active). For the same compound, the growth inhibition in assay [3] (setting [7]) was 1%; in assay [3] (setting [8]), 12%; in assay [3] (at 50.0 µM), 99.2% (active); in assay [4] (setting [7]), -3%; in assay [4] (setting [8]), -13%; in assay [4] (at 50.0 µM), 98.5% (active). Also, the growth inhibition is -4% in assay [5] (setting [7]); 0% in assay [5] (setting [8]); 98.8% (active) in assay [5] (at 50.0 µM); -3% in assay [6] (setting [7]); -4% in assay [6] (setting [8]); 99.3% (active) in assay [6] (at 50.0 µM).

As for `Cc1csc2c1C(=O)c1ccsc1C2=O`, the growth inhibition was 54% in assay [1] (setting [7]); 97% (active) in assay [1] (setting [8]); 88.8% (active) in assay [1] (at 50.0 µM); 50% in assay [2] (setting [7]); 99% (active) in assay [2] (setting [8]); 91.5% (active) in assay [2] (at 50.0 µM). For the same compound, the growth inhibition in assay [3] (setting [7]) is 72% (active); in assay [3] (setting [8]), 99% (active); in assay [3] (at 50.0 µM), 92.2% (active); in assay [4] (setting [7]), 31%; in assay [4] (setting [8]), 98% (active); in assay [4] (at 50.0 µM), 90.8% (active). The growth inhibition in assay [5] (setting [7]) is 86% (active); in assay [5] (setting [8]), 98% (active); in assay [5] (at 50.0 µM) it was 91.5% (active); in assay [6] (setting [7]), 65%; in assay [6] (setting [8]) it was 99% (active); in assay [6] (at 50.0 µM), 91.1% (active).

Consider `CC(C)(C)C(=O)OC12/C(=N/O)CCCCCC1c1ccccc12` (configuration not stated), for which the growth inhibition in assay [1] (setting [7]) was -17%; in assay [1] (setting [8]), 88% (active); in assay [1] (at 50.0 µM), 81.8% (active); in assay [2] (setting [7]), 6%; in assay [2] (setting [8]), 92% (active); in assay [2] (at 50.0 µM), 86% (active). Also, the growth inhibition is -12% in assay [3] (setting [7]); 89% (active) in assay [3] (setting [8]); 81.2% (active) in assay [3] (at 50.0 µM); 31% in assay [4] (setting [7]); 96% (active) in assay [4] (setting [8]); 85.3% (active) in assay [4] (at 50.0 µM). Besides, the growth inhibition in assay [5] (setting [7]) was -9%; in assay [5] (setting [8]), 93% (active); in assay [5] (at 50.0 µM) it was 84.2% (active); in assay [6] (setting [7]), 14%; in assay [6] (setting [8]) it was 92% (active); in assay [6] (at 50.0 µM), 80.5% (active).

In the case of `CCCCN(CCCC)CC(O)c1ccc(CCc2ccccc2)cc1` (configuration not stated), the growth inhibition was -6% in assay [1] (setting [7]); 91% (active) in assay [1] (setting [8]); 99.2% (active) in assay [1] (at 50.0 µM); 22% in assay [2] (setting [7]); 92% (active) in assay [2] (setting [8]); 98.7% (active) in assay [2] (at 50.0 µM). The growth inhibition in assay [3] (setting [7]) was 13%; in assay [3] (setting [8]), 99% (active); in assay [3] (at 50.0 µM), 99.5% (active); in assay [4] (setting [7]), -7%; in assay [4] (setting [8]) it was 88% (active); in assay [4] (at 50.0 µM) it was 98.7% (active). Also, the growth inhibition in assay [5] (setting [7]) was -4%; in assay [5] (setting [8]) it was 92% (active); in assay [5] (at 50.0 µM), 76.2% (active); in assay [6] (setting [7]), 28%; in assay [6] (setting [8]), 97% (active); in assay [6] (at 50.0 µM), 99.3% (active).

Turning to `CCCCC#CCCOC(=O)C#CCCCC`, the growth inhibition was 1% in assay [1] (setting [7]); 6% in assay [1] (setting [8]); 30% in assay [1] (at 50.0 µM); 1% in assay [2] (setting [7]); 4% in assay [2] (setting [8]); 28.2% in assay [2] (at 50.0 µM). The growth inhibition in assay [3] (setting [7]) is 3%; in assay [3] (setting [8]) it was 7%; in assay [3] (at 50.0 µM) it was -0.85%; in assay [4] (setting [7]), 8%; in assay [4] (setting [8]) it was 9%; in assay [4] (at 50.0 µM) it was 92% (active). In addition, the growth inhibition in assay [5] (setting [7]) is 3%; in assay [5] (setting [8]) it was 12%; in assay [5] (at 50.0 µM) it was -21.3%; in assay [6] (setting [7]), 0%; in assay [6] (setting [8]) it was 3%; in assay [6] (at 50.0 µM), 3.25%.

For `O=C(Nc1ccc(Br)cc1)c1cc(Br)c(O)c(Br)c1O`, the growth inhibition was 21% in assay [1] (setting [7]); 99% (active) in assay [1] (setting [8]); 58.1% in assay [1] (at 50.0 µM); 9% in assay [2] (setting [7]); 99% (active) in assay [2] (setting [8]); 98.8% (active) in assay [2] (at 50.0 µM). Also, the growth inhibition in assay [3] (setting [7]) is 29%; in assay [3] (setting [8]) it was 99% (active); in assay [3] (at 50.0 µM), 59.9%; in assay [4] (setting [7]) it was -5%; in assay [4] (setting [8]), 99% (active); in assay [4] (at 50.0 µM), 92.2% (active). The growth inhibition is 11% in assay [5] (setting [7]); 99% (active) in assay [5] (setting [8]); 98.4% (active) in assay [5] (at 50.0 µM); 24% in assay [6] (setting [7]); 99% (active) in assay [6] (setting [8]); 98% (active) in assay [6] (at 50.0 µM).

Regarding `Nc1nnc2nc(C(C(=O)c3ccccc3Cl)c3nc4nnc(N)n4[nH]c3=O)c(=O)[nH]n12`, the growth inhibition is -2% in assay [1] (setting [7]); -4% in assay [1] (setting [8]); 93.8% (active) in assay [1] (at 50.0 µM); 1% in assay [2] (setting [7]); 0% in assay [2] (setting [8]); 99.8% (active) in assay [2] (at 50.0 µM). Besides, the growth inhibition was -2% in assay [3] (setting [7]); -2% in assay [3] (setting [8]); 41.5% in assay [3] (at 50.0 µM); -1% in assay [4] (setting [7]); -2% in assay [4] (setting [8]); 74.6% (active) in assay [4] (at 50.0 µM). For the same compound, the growth inhibition is -1% in assay [5] (setting [7]); -7% in assay [5] (setting [8]); 99.5% (active) in assay [5] (at 50.0 µM); 0% in assay [6] (setting [7]); -4% in assay [6] (setting [8]); 96.5% (active) in assay [6] (at 50.0 µM).

Turning to `O=S(=O)(O)CNc1cc(Cl)cc(Cl)c1`, the growth inhibition is 34% in assay [1] (setting [7]); 78% (active) in assay [1] (setting [8]); 13.9% in assay [1] (at 50.0 µM); 9% in assay [2] (setting [7]); 28% in assay [2] (setting [8]); -5% in assay [2] (at 50.0 µM). Also, the growth inhibition in assay [3] (setting [7]) was 1%; in assay [3] (setting [8]), 17%; in assay [3] (at 50.0 µM), 2.3%; in assay [4] (setting [7]), 4%; in assay [4] (setting [8]), 16%; in assay [4] (at 50.0 µM), -53.4%. The growth inhibition was 6% in assay [5] (setting [7]); 85% (active) in assay [5] (setting [8]); 2.1% in assay [5] (at 50.0 µM); 8% in assay [6] (setting [7]); 33% in assay [6] (setting [8]); 41.8% in assay [6] (at 50.0 µM).

As for `COC(=O)/C=C(\NC1CC(OC2C[C@](O)(C(C)=O)Cc3c(O)c4c(c(O)c32)C(=O)c2c(OC)cccc2C4=O)OC(C)C1O)C(=O)OC` (some centres not stated), the growth inhibition was 25% in assay [1] (setting [7]); 97% (active) in assay [1] (setting [8]); 97.5% (active) in assay [1] (at 50.0 µM); 15% in assay [2] (setting [7]); 98% (active) in assay [2] (setting [8]); 97.7% (active) in assay [2] (at 50.0 µM). Further, the growth inhibition is -3% in assay [3] (setting [7]); 97% (active) in assay [3] (setting [8]); 97.7% (active) in assay [3] (at 50.0 µM); 2% in assay [4] (setting [7]); 96% (active) in assay [4] (setting [8]); 94.9% (active) in assay [4] (at 50.0 µM). In addition, the growth inhibition in assay [5] (setting [7]) is 7%; in assay [5] (setting [8]), 98% (active); in assay [5] (at 50.0 µM) it was 74.2% (active); in assay [6] (setting [7]), -6%; in assay [6] (setting [8]), 98% (active); in assay [6] (at 50.0 µM), 98.3% (active).
